Test results as given in PubChem BioAssay (NCI).
Compounds without any hit were thinned out: in the full panel of roughly 79,000, 15% have a hit. Activity calls are given as the source filed them. Cut-off read from the data, not from the text of the source: active = growth inhibition above about 70%; inactive = the rest.

Assay: NCI Yeast Anticancer Drug Screen. Data for the rad50 strain (AID 155);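 note: 0% = growth of vehicle-only cultures of the same strain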
Details: S. cerevisiae rad50 strain growth inhibition; at 50.0 µM; active compounds read high
Procedure, shortened: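 Yeast carrying a defined DNA repair defect were exposed to test compounds, and growth was compared with vehicle-treated controls to give percent inhibition.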

| SMILES | growth inhibition |
| --- | --- |
| Cc1ccc2ccc(-c3cc4ccccc4s3)nc2c1 | -12.2% (inactive) |
| Cc1nn(C)c(NC(=O)c2ccccc2O)c1SC#N | 43.3% (inactive) |
| O=C(CCC(=O)Nc1cc(Cl)ccc1Cl)CC(=O)c1ccc(Cl)cc1 | 14.1% (inactive) |
| C=CCOC(=O)/C=C\c1ccccc1OC | 23.9% (inactive) |
| CCC(c1ccc(N(CC)CC)cc1[N+](=O)[O-])c1ccc(N(CC)CC)cc1[N+](=O)[O-] | 29% (inactive) |
| CCCCCC(Cl)(CC)CCCCC | -23.4% (inactive) |
| CN(C)c1ccc(N=C2C=CC(=C(C#N)C#N)c3ccccc32)cc1 | -24% (inactive) |
| O=c1c2cc([N+](=O)[O-])ccc2[nH]n1Cc1ccccc1Cl | -0.1% (inactive) |
| CCCCNc1ccc(S(=O)(=O)c2ccc(NCCCC)c([N+](=O)[O-])c2)cc1[N+](=O)[O-] | 19.6% (inactive) |
| O=C1/C(=C/c2ccc(F)cc2)CC/C1=C\c1ccc(F)cc1 | -10.5% (inactive) |
| COC1CCC(OC)(C(=O)NN)O1 (configuration not stated) | -22.9% (inactive) |
| CC(C)(C)N(OC(=O)c1ccccc1)C(=O)c1ccccc1 | 3.25% (inactive) |
| O=C1NC(=O)C2(CCCC2=Nc2ccc(Br)cc2)C2C=CN(Cc3ccccc3)C=C12 (configuration not stated) | 0.25% (inactive) |
| C=Cc1ccc(S(N)(=O)=O)cc1 | -7.45% (inactive) |
| Cc1cccc(NC(=O)Nc2ccccc2)n1 | 4.65% (inactive) |
| CC(C)(CO)[C@@H](O)C(=O)NCCC(=O)O | -27.5% (inactive) |
| O=S1(=O)C(c2ccc(F)cc2)=C(O)c2cc3ccccc3nc21 | 29.2% (inactive) |
